# Shown are actives, neighbours in structure and some others; about 3% of the full set was active somewhere.
# EBV LMP1 NFkB: reduces LMP1-driven NF-kappaB luciferase signal | AID 504558 | actives 0.69% (n = 350,000) | LMP1-induced NF-kappaB luciferase reporter cells, luminescence | inhibition, % at 12.5 µM; in the data active means inhibition above about 41%; inconclusive means no clear call, values can overlap the other calls;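 further: 0% = neutral control wells and 100% = reference inhibitor control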
# TRPM1 prom inh: reduces MITF-dependent TRPM1 promoter luciferase signal; actives 0.83% (n = 330,000); inhibition, % at 12.5 µM; SK-MEL-5 TRPM1 promoter luciferase, 24 h;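 active means mean inhibition across replicates of 60% or more, whatever share of single replicates reaches that level; inconclusive means some that reach 60%, reason not given; inactive means mean inhibition across replicates below 60%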
# Peg3 promoter: reduces Peg3 promoter-driven luciferase expression in HeLa; HeLa PEG-Prom luciferase reporter, luminescence, overnight; inhibition, % at 20 µM; actives 1.7% (n = 360,000); AID 588405;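 active means inhibition of at least 50% at 20 µM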
# CF NFkB inh: inhibitors of cystic fibrosis induced NF-kB. KKLEB NF-kB-GFP reporter, PAF-induced, GFP fluorescence overnight. inhibition, % at 5 µM. actives 0.86% (n = 360,000). AID 588850;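 active means at least 50% inhibition at 5 µM, scaled per plate between neutral and stimulator controls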;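 further: PAF is a Pseudomonas aeruginosa culture filtrate used as stimulus; plate controls were PAF-stimulated DMSO wells for no effect and unstimulated DMSO wells for full effect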
# KKLEB cytotox: reduces viability of KKLEB cystic fibrosis airway cells | actives 0.36% (n = 360,000) | KKLEB CF airway cells viability, ATPlite luminescence, overnight; hits give low values; cells stimulated with P. aeruginosa culture filtrate | activity change (cytotoxicity), % at 5 µM | AID 602141;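 active means corrected activity change at or below -50% at 5 µM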
# HIF-2a block: inhibitors of HIF-2a; 786-0 RCC cells HIF-2a reporter, luciferase luminescence, overnight; inhibition, % at 18.8 µM; actives 0.72% (n = 360,000);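 active means inhibition of the luminescence signal of 40% or more relative to plate controls, in a single-dose primary screen at 18.75 µM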
# * = called active by the depositor; u = inconclusive; x = no result shown.
SMILES,EBV LMP1 NFkB,TRPM1 prom inh,Peg3 promoter,CF NFkB inh,KKLEB cytotox,HIF-2a block
CCOc1ccc(OCc2ccc(C(=O)N/N=C(\C)c3ccccn3)cc2)cc1,22.9,23.1,17.9,12.6,-2.4,-94.6
Cn1ncc(Cl)c1C(=O)NC1CCCC1,52.8*,-8.6,8.0,3.3,17.8,9.5
COc1ccc(OCC(=O)N2CCN(S(=O)(=O)c3ccc4c(c3)OCCO4)CC2)cc1,-3.9,x,7.0,1.1,-24.8,9.3
Cc1cc(Sc2nnc(/N=C/N(C)C)s2)c2ccccc2n1,69.8*,35.3,13.9,58.6*,-29.4,34.5
COCCCn1cnnc1SCC(=O)Nc1ccc(S(=O)(=O)N2CCCC2)cc1,59.7*,3.5,7.5,7.5,-8.8,16.2
Cc1cccc(C)c1-n1nnnc1C(c1ccnc2ccccc12)N(C)Cc1ccc(Cl)c(Cl)c1 (stereo not drawn),x,x,x,x,x,1.1
C[C@H]1CN([C@@H](C)CO)C(=O)c2cccc(NC(=O)Nc3ccc(C(F)(F)F)cc3)c2O[C@@H]1CN(C)Cc1ccc(Cl)c(Cl)c1,9.0,45.7,97.0*,67.8*,-48.4,-35.7
O=c1c(Cl)c(NCCCO)cnn1-c1nc2ccccc2[nH]1,-43.5,4.6,98.7*,-7.1,5.2,-99.4
CCOC(=O)c1ccc(NC(=S)N2CCSC2c2ccc(OC)cc2)cc1 (stereo not drawn),66.9*,-2.5,-56.1,16.8,1.3,-93.8
CCOc1ncccc1C(=O)OC(C)C(=O)Nc1ccc(Cl)cn1 (stereo not drawn),3.8,1.9,3.9,35.9,-14.8,10.4
COc1cccc(/C=C2/Sc3ccc(C(=O)NCCN4CCCC4)cc3NC2=O)c1,-11.7,85.0*,90.7*,7.7,-5.5,11.6
Cc1cc(OCC(=O)Nc2ccc3oc(-c4ccncc4)nc3c2)ccc1Cl,7.2,5.6,52.7*,-0.7,11.1,7.8
O=C(CCl)Nc1c(C(=O)Nc2ccc3c(c2)OCCO3)oc2ccccc12,-46.0,-13.8,98.3*,19.8,-31.4,-52.3
CCN(CC)C(=O)C1=C(C)N(Cc2ccccc2)C(=O)C(CC(=O)NC2CCCCC2)C1 (stereo not drawn),9.2,x,1.0,-4.2,-2.9,8.9
O=C1c2cccc3cccc(c23)C(=O)N1CCN1CCN(CC(O)COc2ccc3ccccc3c2)CC1 (stereo not drawn),-4.4,-7.4,78.7*,-17.4,-15.1,-13.6
O=C(COc1ccc2ccccc2c1)NNC(=O)c1cnccn1,1.0,6.1,-5.9,-14.4,3.0,10.6
CN1CCN(CCCNC(=O)c2ccc(/C=C3\Sc4ccccc4N(Cc4ccccc4F)C3=O)cc2)CC1,-2.0,-8.9,74.3*,-7.3,0.6,-5.1
CCCCNC(=O)C1(C)CCC(=O)N1C1CCN(Cc2ccccc2)CC1 (stereo not drawn),x,x,3.2,-41.2,4.9,11.5
COc1ccccc1-c1sc2cc3c(cc2c1-c1ccc(OCCN2CCCCC2)cc1)OCO3,-41.5,-0.9,100.1*,24.7,-28.2,21.6
COc1ccc(N(C(=O)c2ccco2)C(C(=O)NC2CCCCC2)c2cccs2)cc1OC (stereo not drawn),5.4,2.1,10.7,0.3,-8.8,13.3
CN(C)CCC(=O)C(Cc1ccccc1)c1ccccc1 (stereo not drawn),-2.0,-1.6,88.6*,20.4,-5.3,14.3
Cc1ccc(S(=O)(=O)NCC(=O)NCC(=O)NCCc2ccc(Cl)cc2)cc1C,-30.5,x,17.4,-33.5,13.9,4.3
COc1ccc(-c2ccc3c(c2)C2CC3CCN2C(=O)OCc2ccccc2)cc1 (stereo not drawn),-1.5,-2.8,-40.0,16.5,-13.8,-82.4
COc1ccc(/C(N)=N/OC(=O)N2CCOCC2)cc1,90.2*,9.5,-3.2,-10.0,8.2,-8.1
CCOc1ccc(C(=O)Nc2sc3c(c2C(=O)OC)CC(C)(C)NC3(C)C)cc1,-87.8,28.0,78.9*,29.5,-40.1,1.8
SMILES,EBV LMP1 NFkB,TRPM1 prom inh,Peg3 promoter,CF NFkB inh,KKLEB cytotox,HIF-2a block
Cc1ccsc1/C=C1\SC(N)=NC1=O,50.0*,-4.2,-90.1,3.8,-3.0,-106.1
CCN(C)C1CN(Cc2cn(CCCC(=O)OC)nn2)S(=O)(=O)C1 (stereo not drawn),x,x,x,x,x,12.8
Cc1cccc(NC(=O)CSc2nnc(-c3ccc(S(=O)(=O)N4CCCC4)cc3)o2)c1,-4.7,13.2,-0.1,-0.6,-11.1,-0.5
COc1ccc(S(=O)(=O)Nc2cccc(S(=O)(=O)N3CCCCCC3)c2)cc1,-2.7,0.5,10.0,-0.3,-6.1,4.9
O=C(CNc1cccc2ccccc12)N/N=C/c1ccc([N+](=O)[O-])o1,-5.9,75.2*,0.2,-19.1,6.6,-68.1
COc1ccc(-c2oc(NC(=O)CCl)c(C#N)c2-c2ccc(OC)cc2)cc1,2.6,43.2,102.4*,11.4,-9.5,15.4
O=S1(=O)CC(c2ccccc2)=NN=C(c2ccccc2)C1,21.1,x,-257.1,-31.2,-40.7,-150.9
O=C1c2c(Br)c(Br)c(Br)c(Br)c2C(=O)N1c1ccccn1,-33.3,27.5,52.2*,-4.7,3.8,39.9
CC(=O)OC[C@]12CC[C@H]3[C@@](C)(CC[C@H]4C(C)(C)CCC[C@]34C)[C@@H]1CC(C1=CC(=O)OC1O)O2 (stereo partly drawn),x,x,105.3*,92.2*,-80.9*,88.9*
COCCNc1nc(NCc2ccc(NC(C)=O)cc2)c2sc(-c3ccccc3)cc2n1,x,x,25.3,-37.5,-53.7*,-28.4
COc1ccccc1N1CCN(C(=O)CCn2c(=O)[nH]c3ccccc3c2=O)CC1,5.9,17.2,2.6,-5.7,-0.7,9.6
CC[C@@]1(c2ccccc2)C(=O)N(C(=O)OC)N1C(=O)OC,-0.3,27.1,11.7,11.6,6.3,8.7
O=C(NCc1nc2ccccc2[nH]1)c1ccc(Cl)c(S(=O)(=O)N2CCCC2)c1,4.3,16.9,9.1,-1.0,-12.4,-0.9
COc1cc(OC)cc(C(=O)NNC(=O)C2CCC2)c1,-2.8,x,3.2,-14.8,4.9,10.1
CC(C)Oc1ccc(CN2CCC2(C)C(=O)Nc2cccc3cccnc23)cc1 (stereo not drawn),x,x,-3.4,3.9,6.5,-8.9
C=Cc1ncc(OC)c2c1[nH]c1ccccc12,-12.4,82.2*,80.5*,5.3,-53.9*,31.4
